{"source": "PubChem BioAssay", "note": "Values without a mark were called inactive. The rule behind the calls is not given here.", "data": [{"molecular_target": "Pantothenate synthetase (Mycobacterium tuberculosis (strain ATCC 25618 / H37Rv)) (UniProt P9WIL5)", "sequence (P9WIL5 whole entry, looked up)": "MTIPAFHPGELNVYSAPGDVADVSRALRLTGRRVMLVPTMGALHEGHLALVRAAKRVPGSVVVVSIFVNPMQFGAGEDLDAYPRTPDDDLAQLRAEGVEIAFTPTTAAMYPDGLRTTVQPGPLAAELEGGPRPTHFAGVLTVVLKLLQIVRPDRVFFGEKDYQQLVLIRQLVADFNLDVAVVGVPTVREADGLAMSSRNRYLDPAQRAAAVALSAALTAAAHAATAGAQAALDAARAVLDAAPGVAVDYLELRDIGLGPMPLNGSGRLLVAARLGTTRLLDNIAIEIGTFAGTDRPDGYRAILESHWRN", "assay": "Recombinant Mtb pantothenate synthetase (PanC) inhibitors, coupled enzyme, confirmatory (AID 375);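 note: 0% = full reaction with vehicle and 100% = no enzyme background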", "settings": "coupled enzyme assay; at 10 µM, active compounds read high", "units": {"inhibition": "%"}, "values": [{"smiles": "Cc1ccccc1-n1c(=O)cc(NCc2ccc3c(c2)OCO3)[nH]c1=O", "inhibition": 2}, {"smiles": "COc1ccc(N2C(=O)CC(N3CCN(S(=O)(=O)c4c(F)cccc4F)CC3)C2=O)cc1OC", "note": "(stereo not drawn)", "inhibition": 1}, {"smiles": "Cc1ccc2c(c1C)NC(C)CC2C", "note": "(stereo not drawn)", "inhibition": 0}, {"smiles": "CCC(C)NC(=O)CC1Oc2ccc(C)cc2NC1=O", "note": "(stereo not drawn)", "inhibition": 0}, {"smiles": "O=C(Nc1ccc(S(=O)(=O)N2CCc3ccccc32)cc1)c1ccc2c(c1)OCO2", "inhibition": 0}, {"smiles": "CCOC(=O)c1cccc(NC(=O)CSc2nnc(C3CCCCC3)n2C)c1", "inhibition": 2}, {"smiles": "COc1cccc(OC)c1C(=O)N1CCOCC1", "inhibition": 12}, {"smiles": "O=C(Nc1ccc2c(c1)OCO2)C(c1ccc(Cl)cc1)N1CCN(C(=O)c2ccco2)CC1", "note": "(stereo not drawn)", "inhibition": 0}, {"smiles": "Cc1cc2c(cc(C(=O)OCC(=O)NCc3cccs3)n2C(C)C)o1", "inhibition": 0}, {"smiles": "COC(=O)C1=C(C)Nc2ncnn2C1c1ccco1", "note": "(stereo not drawn)", "inhibition": 0}, {"smiles": "Cc1c(C(=O)OC2CCCCC2)[nH]c2c1C(=O)CC(C)(C)C2", "inhibition": 0}, {"smiles": "CN1CCN(C(=O)c2ccc(CS(=O)(=O)c3c(Cl)cccc3Cl)o2)CC1", "inhibition": 16}, {"smiles": "Cc1cc(C)c(NC(=O)C2CSCCS2)c(C)c1", "note": "(stereo not drawn)", "inhibition": 0}, {"smiles": "O=C(Nn1cnnc1)c1cc2c(s1)CCCC2", "inhibition": 0}, {"smiles": "Cn1nnc2c(sc3nc(N4CCOCC4)c4c(c32)CCCC4)c1=O", "inhibition": 8}, {"smiles": "CC1(C)Cc2cccc(OCC(O)CN3CCN(c4ccccn4)CC3)c2O1", "note": "(stereo not drawn)", "inhibition": 0}, {"smiles": "CN1CCN(CCCN2c3ccccc3Sc3ccc(Cl)cc32)CC1", "inhibition": 0}, {"smiles": "CCN(CC)c1ccc2cc(NC(=O)CCC(=O)O)c(=O)oc2c1", "inhibition": 0}, {"smiles": "CC(=O)Oc1ccc(-c2ccc(C(=O)O)cc2)cc1", "inhibition": 4}, {"smiles": "Cn1c(N2CCC(C(N)=O)CC2)nc2c1c(=O)n(Cc1ccc(Br)cc1)c(=O)n2C", "inhibition": 0}, {"smiles": "Cc1ccc(S(=O)(=O)C(C#N)c2nc3ccccc3nc2OC(C)C)cc1", "note": "(stereo not drawn)", "inhibition": 0}, {"smiles": "CCOC(=O)C1=C(C)NC2=C(C(=O)CC(C)(C)C2)C1c1ccc(N(C)C)cc1", "note": "(stereo not drawn)", "inhibition": 0}, {"smiles": "COc1ccccc1-c1coc2c(CN3CCN(CCO)CC3)c(O)ccc2c1=O", "inhibition": 0}]}]}
